Experimental data as given in PubChem BioAssay AID602229 (The Scripps Research Institute Molecular Screening Center, 2012).
Screen size: about 360,000 compounds; about 1,300 (0.36%) were called active.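 The calls were made as follows: active = inhibition above the mean of all tested compounds plus 3 SD (cut at about 70% in these data); inactive = the rest.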 The list comes from a sample in which actives are over-represented; it also holds similar structures and randomly drawn compounds.

Target: Photoreceptor-specific nuclear receptor (Homo sapiens) (UniProt Q9Y5X4)
Sequence (Q9Y5X4 whole entry, looked up, the tested form may be a part): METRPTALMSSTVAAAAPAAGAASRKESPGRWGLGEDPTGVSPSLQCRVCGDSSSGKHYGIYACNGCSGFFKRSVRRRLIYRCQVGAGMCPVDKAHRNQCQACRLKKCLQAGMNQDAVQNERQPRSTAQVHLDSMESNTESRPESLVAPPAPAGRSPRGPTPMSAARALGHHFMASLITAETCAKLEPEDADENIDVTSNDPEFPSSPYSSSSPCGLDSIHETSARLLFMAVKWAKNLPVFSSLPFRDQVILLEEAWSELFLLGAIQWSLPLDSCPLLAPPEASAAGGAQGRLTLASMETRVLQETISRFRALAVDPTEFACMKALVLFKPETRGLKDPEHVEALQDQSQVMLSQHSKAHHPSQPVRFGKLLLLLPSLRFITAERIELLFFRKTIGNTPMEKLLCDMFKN
Experiment: NR2E3 agonists in two-hybrid cells, primary screen, cell-based, luminescence, CHO-S, Gal4-NCOR/VP16-NR2E3 (AID 602229);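 also: 0% = DMSO with NR2E3 transfected cells and 100% = cells lacking NR2E3 construct; higher means lower luciferase signal from less NR2E3 corepressor binding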
Conditions: luciferase, at 3.98 µM, hits give high values

SMILES | inhibition of corepressor binding
COc1cc(OC)cc(C(=O)NC(=S)N2CCN(c3ccc(C(F)(F)F)cc3[N+](=O)[O-])CC2)c1 | -27.8% (inactive)
COc1ccc(CNC(=O)COC(=O)c2sccc2C)cc1OC | -4.67% (inactive)
Cc1cc(C)c(C)c(S(=O)(=O)Nc2cccnc2)c1C | -21.1% (inactive)
CCCC(=O)Nc1nnc(CC(=O)OCC)s1 | 12.6% (inactive)
CCOC(=O)c1sc(C)c2c1NC(C)(c1cccc3ccccc13)NC2=O (stereo not given) | -1.53% (inactive)
O=C1CSC(c2cccc(F)c2)N1c1ccccc1F (stereo not given) | -28.1% (inactive)
CCCOc1ccc(Cc2c(Cl)nc(SC)nc2NC)cc1 | 92.3% (active)
OC[C@@H]1CN(Cc2ccc(F)cc2)C[C@H](n2cnc3c(NC4CCCC4)ncnc32)O1 | -45.5% (inactive)
CCN(Cc1ccccc1)S(=O)(=O)c1cc2c3c(c1)CCN3C(=O)CC2 | 13.4% (inactive)
Cc1ccc(C)c(S(=O)(=O)N2CCN(c3ncnc4sccc34)CC2)c1 | 85.8% (active)
Cc1ccc(NC(=O)C(C)OC(=O)Cc2c[nH]c3ccccc23)cc1S(=O)(=O)N1CCOCC1 (stereo not given) | 20.8% (inactive)
COC(=O)[C@]1(S(=O)(=O)c2ccccc2)C[C@@H]2ON=C(c3ccc(OC)cc3)[C@@H]2C1 | -7.87% (inactive)
O=S(=O)(Nc1ccccc1N1CCOCC1)c1ccc(Cl)s1 | -7.37% (inactive)
CCN(CC)C(=O)C1=C(C)N(Cc2ccc(C(C)(C)C)cc2)C(=O)C(CC(=O)NCc2cccc3ccccc23)C1 (stereo not given) | 20.9% (inactive)
O=C(CC(NCCN1CCOCC1)C(=O)O)Nc1cccc(Cl)c1 (stereo not given) | 5.57% (inactive)
Cn1nccc1C(=O)NC1CCCc2c1cnn2-c1ccccc1F (stereo not given) | 105% (active)
CCCN(CC(=O)Nc1ccc(C(N)=O)cc1)CC(=O)Nc1ccccc1C | 12.9% (inactive)
CC[C@]1(c2ccccc2OC)C(=O)N(C(=O)OC)N1C(=O)OC | 14.9% (inactive)
COc1ccc(Nc2ncnc3ccc(Br)cc23)c(OC)c1 | 85.3% (active)
CCn1cc(C(=O)N[C@@H](C)C(=O)NCCO)c(=O)c2cc3c(cc21)OCO3 | -12.3% (inactive)
CCOc1ccc(-c2noc(CCC(=O)NC3CCCC3)n2)cc1OC | 4.53% (inactive)
CCn1nc(C)c(CN2CCN(Cc3ccc(OC)c(C)c3C)C(CCO)C2)c1C (stereo not given) | -29.8% (inactive)
COc1ccccc1CCCNC(=O)C1CCC(=O)N(CCN2CCOCC2)C1 (stereo not given) | -8.73% (inactive)

SMILES | inhibition of corepressor binding
O=C(Nc1ccccc1C(=O)N1CCCCCC1)c1ccccc1Cl | -5.45% (inactive)
CNS(=O)(=O)c1ccc2c(c1)[nH]c(=S)n2C | 10% (inactive)
COc1cc(C(=O)NCc2ccc(-n3cccc3)cc2)cc(OC)c1OC | 11.4% (inactive)
CC(C)(C)c1ccc(Oc2ccc(N)cc2)cc1 | 62.9% (inactive)
COC(=O)c1ccc(C(=O)NC2CC(C)(C)Cc3c2cnn3-c2ccc(F)cc2)nc1 (stereo not given) | -87.5% (inactive)
Cc1[nH]n(-c2cccc(Cl)c2)c(=O)c1-c1ccc(Cl)cc1 | 85% (active)
O=S(=O)(Nc1ccc(-c2ccc(N3CCOCC3)nn2)cc1)c1cc(Cl)ccc1Cl | -41.5% (inactive)
O=C(CN1CCN(S(=O)(=O)c2ccc(Br)cc2)CC1)Nc1ccccc1C(=O)c1ccccc1 | 3.01% (inactive)
CCNC(=O)N1CCNC(=O)C1CC(=O)Nc1ccc(C(=O)OCC)cc1 (stereo not given) | -12.7% (inactive)
C[C@H](CO)N1C[C@H](C)[C@H](CN(C)CC2CC2)Oc2ccc(NC(=O)CCN3CCOCC3)cc2C1=O | -4.02% (inactive)
Cc1ccc(NS(=O)(=O)c2ccc3c(c2)n(C)c(=O)c(=O)n3C)c(C)c1 | 10.7% (inactive)
O=C(Nn1cnnc1)c1cc(Cl)ccc1Cl | -4.56% (inactive)
COc1ccc(CNC(=O)COc2cccnc2[N+](=O)[O-])cc1 | -7.82% (inactive)
COC(=O)c1sccc1NC(=O)CSc1ccccc1NS(=O)(=O)c1cc(Cl)ccc1Cl | 89.8% (active)
CN(O)C(=S)c1ccccc1 | 98.8% (active)
COc1ccc(F)cc1S(=O)(=O)N1CCCCC1 | 4.16% (inactive)
O=C1C=C(c2cccc(Cl)c2)C[C@@H](c2ccc(F)cc2)C1 | -24.8% (inactive)
COc1cc(C2/C(=C(\O)c3ccc4c(c3)CC(C)O4)C(=O)C(=O)N2c2nnc(C)s2)cc(OC)c1OC (stereo not given) | -19.5% (inactive)
COc1ccccc1-c1nn(Cc2ccccc2)cc1C(=O)N1CCN(c2ncccn2)CC1 | -28.8% (inactive)
CC(C)OC(=O)c1ccc(NCc2cc(O)ccc2O)cc1Cl | -8.58% (inactive)
Cc1ccnc(NC(=O)C2CCN(S(=O)(=O)c3c(C)c(C)cc(C)c3C)CC2)c1 | 80.9% (active)
Cc1ccc(S(=O)(=O)N2CCCC(C(=O)N3CCN(C)CC3)C2)cc1 (stereo not given) | -11.8% (inactive)
FC(F)(F)c1nnc2c3ccccc3c(Cl)nn12 | -2.37% (inactive)

SMILES | inhibition of corepressor binding
Cc1nc(CNS(=O)(=O)c2cc([N+](=O)[O-])ccc2C)cs1 | 6.54% (inactive)
COc1ccc(S(=O)(=O)N2CCCC2)c(C)c1C | -29.4% (inactive)
NC(=S)c1ccc(C(N)=S)o1 | -5.1% (inactive)
Cc1cc2oc(=O)cc(CN(C)Cc3ccc(OC(F)F)cc3)c2cc1Cl | -26% (inactive)
COc1ccc(NC(=O)/C(Cl)=C(/Cl)S(=O)Cc2ccc(C)cc2)cn1 (stereo not given) | 84.1% (active)
CCCc1cc(=O)[nH]c(SCC(=O)c2c(N)n(CC(C)C)c(=O)n(C)c2=O)n1 | 5.16% (inactive)
CCOc1ccc(S(=O)(=O)N2CCCCCC2)c2ccccc12 | 75.7% (active)
O=C(CCC1CCCC1)N=C1SC2CS(=O)(=O)CC2N1Cc1ccccc1 (stereo not given) | -16.6% (inactive)
CCCCCCCCCCCCC(NC(C)=O)(C(=O)OCC)C(=O)OCC | 34.1% (inactive)
Nc1nc(-c2sc3nc4c(cc3c2N)CCCC4)nc(N2CCOCC2)n1 | -56.6% (inactive)
CCN(CC)S(=O)(=O)c1ccc(N(C)Cc2ccc(C(F)(F)F)cc2)nc1 | 91.6% (active)
CC1=C(C(=O)Nc2ccccc2)C(c2cccs2)C(C#N)=C(SCC#N)N1 (stereo not given) | -12.8% (inactive)
CCCc1cc(=O)n2[nH]c(C)c(-c3ccc(Cl)cc3)c2n1 | 43.4% (inactive)
CCCCn1nnnc1C(c1ccccc1)N1CCN(c2ccccc2OC)CC1 (stereo not given) | -15.1% (inactive)
COC(=O)c1ccccc1NC(=O)C1CCN(S(=O)(=O)c2cc(OC)ccc2OC)CC1 | -0.68% (inactive)
Cc1ccnc2nc(C(=O)Nc3nnc(-c4ccccc4)o3)nn12 | 0.21% (inactive)
CC1CCN(CCCn2c(SCC(=O)NC3CCCC3)nc3ccccc3c2=O)CC1 | -14.7% (inactive)
Oc1ccc(Br)cc1/C=N/Nc1ccccn1 | 87.1% (active)
COc1cc(NC(=O)c2ccccc2NS(=O)(=O)c2ccc(Cl)s2)cc(OC)c1 | 97.8% (active)
Cc1ccc(S(=O)(=O)N2CCC3(CC2)OCCO3)c(C)c1 | -34.4% (inactive)
COc1cccc(CNc2nc(NCc3cccs3)nc3ccsc23)c1 | 88.5% (active)
CC1(C(=O)NS(=O)(=O)c2ccc(Cl)cc2)CCN1C(=O)CC1CCCC1 (stereo not given) | 9.74% (inactive)
CC(C)(C)C(=O)COC(=O)c1cc(S(=O)(=O)N2CCCCC2)ccc1N1CCOCC1 | -9.47% (inactive)

SMILES | inhibition of corepressor binding
O=C(CN1C(=O)CCS(=O)(=O)c2ccccc21)NCc1ccc(F)cc1 | -8.57% (inactive)
CC1CCCC(NC(=O)CN2CCN(Cc3ccc(Cl)cc3)C2=O)C1C (stereo not given) | 2.85% (inactive)
CCCOC(=O)c1[nH]c2c(c1C)C(=O)CC(c1cc(OC)c(OC)c(OC)c1)C2 (stereo not given) | 70.4% (active)
O=C1C=C(c2cc(C(F)(F)F)cc(C(F)(F)F)c2)C[C@@H](c2ccc3c(c2)OCO3)C1 | -2.34% (inactive)
Cc1ccc(NC(=O)C(C)Sc2nnc(C3CC3)n2C2CC2)cc1S(=O)(=O)N1CCOCC1 (stereo not given) | 13% (inactive)
Cc1ccc(S(=O)(=O)N2CCN(C(=O)COC(=O)CNC(=O)c3ccc(C(C)(C)C)cc3)CC2)c(C)c1 | 1.29% (inactive)
C=CCC1(CC=C)CCCN1C(=O)c1cc(COc2ccc(-n3cncn3)cc2)on1 | 106% (active)
COCCCn1cc(CN2CC(N(C)C)CS2(=O)=O)nn1 (stereo not given) | 20.1% (inactive)
CC(C)(CNC(=O)c1ccc(Cl)c(S(=O)(=O)N2CCc3ccccc3C2)c1)N1CCOCC1 | -7.92% (inactive)
Cc1ccc(S(=O)(=O)Nc2ccc3ncccc3c2)cc1 | 74.2% (active)
Cc1ccc(C)c(NC(=O)CN(C)C(=O)c2ccc3ncsc3c2)c1 | -19.7% (inactive)
COc1ccc2nc(-c3ccccn3)ccc2c1 | -147% (inactive)
NS(=O)(=O)c1cc(C(=O)NCCOc2ccccc2)c(Cl)cc1Cl | 16% (inactive)
COc1ccc(-n2nc(C(=O)Nc3cc(OC)c(OC)c(OC)c3)c3ccccc3c2=O)c(OC)c1 | -8.33% (inactive)
CNC(=O)C1CCN(S(=O)(=O)c2c(C)noc2/C=C/c2cccc(C)c2)CC1 | -10.5% (inactive)
C[C@@H]1NC(=O)c2cc([N+](=O)[O-])cc(F)c2NCCC[C@@H](C(N)=O)NC(=O)[C@H](CC(N)=O)NC1=O | -1.65% (inactive)
O=C(Nc1ccccc1Cl)/C(Cl)=C(\Cl)S(=O)c1ccccc1 (stereo not given) | 90.4% (active)
CCCc1nc2sc3c(c2c(=O)n1NC(=O)CCCl)CCCC3 | 2.18% (inactive)
CCNC(=O)CCc1nc(-c2ccc(C(C)(C)C)cc2)no1 | 75.3% (active)
O=C(C1CCCO1)N(Cc1ccccc1)c1ccccc1 (stereo not given) | -3.43% (inactive)
Cc1cc(C)n(CCC(=O)N2CCN(S(=O)(=O)c3ccc(C)c(C)c3)CC2)n1 | 3.36% (inactive)
